TDP1 cell CPT: qHTS for Inhibitors of human tyrosyl-DNA phosphodiesterase 1 (TDP1): qHTS in cells in presence of CPT | chicken DT40 Tdp1-/-;hTDP1 cells + 20 nM CPT, ATP luminescence, 48 h | Potency, µM (titrated, usually from 46.2 µM), most hits filed as inhibitors | 12% of 420,000 active; further: nearly all actives have a fitted effect of over 55% in size
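Chicken DT40 Tdp1-/- cells complemented with human TDP1, 400 cells/well, exposed to compounds plus 20 nM camptothecin for at least 48 h at 37 C; viability read as ATP content by CellTiter-Glo luminescence.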
TDP1 cell noCPT: qHTS for Inhibitors of human tyrosyl-DNA phosphodiesterase 1 (TDP1): qHTS in cells in absence of CPT. DT40 Tdp1-/- hTDP1 cells, no CPT, ATP luminescence, 48 h. Potency, µM (highest dose often 46.2 µM), hits mostly inhibitors. 15% of 420,000 active. AID 686978, 2013; further: nearly all actives have a fitted effect of over 55% in size
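Growth kinetics read by CellTiter-Glo luminescence after ≥48 hr at 37 °C. Cells: DT40 Tdp1-/- stably carrying human TDP1, 400 per well, compound exposure in the absence of CPT (DMSO vehicle).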
TDP1 block: qHTS Assay for Inhibitors of Tyrosyl-DNA Phosphodiesterase (TDP1); recombinant TDP1, AlphaScreen DNA substrate cleavage; Potency, µM (highest dose often 130 µM), actives largely listed as inhibitors; 0.28% of 350,000 active; AID 485290, 2010; further: nearly all actives have a fitted effect of over 40% in size
Target sequence (Q9NUW8 whole entry, looked up): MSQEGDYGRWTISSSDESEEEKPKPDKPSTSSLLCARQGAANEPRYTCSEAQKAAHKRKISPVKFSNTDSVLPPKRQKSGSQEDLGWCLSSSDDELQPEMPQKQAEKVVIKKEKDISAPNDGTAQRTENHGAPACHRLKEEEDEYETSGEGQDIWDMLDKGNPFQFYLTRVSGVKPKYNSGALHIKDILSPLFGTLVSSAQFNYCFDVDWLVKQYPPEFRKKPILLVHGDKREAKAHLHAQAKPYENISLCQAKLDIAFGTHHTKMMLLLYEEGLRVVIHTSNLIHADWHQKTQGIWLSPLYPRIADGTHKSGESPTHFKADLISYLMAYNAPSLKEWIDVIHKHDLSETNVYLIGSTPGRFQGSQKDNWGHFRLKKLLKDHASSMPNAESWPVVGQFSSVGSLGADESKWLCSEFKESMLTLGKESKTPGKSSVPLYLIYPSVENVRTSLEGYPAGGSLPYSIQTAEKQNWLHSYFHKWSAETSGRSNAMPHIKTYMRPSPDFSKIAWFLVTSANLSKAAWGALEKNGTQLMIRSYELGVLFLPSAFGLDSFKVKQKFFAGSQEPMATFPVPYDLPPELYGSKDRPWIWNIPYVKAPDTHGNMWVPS
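E. coli-derived human Tdp1, 1 nM final. Cpd preinc 15 min RT; substrate 15 nM final, 5 min RT; AS bead mix 10 ug/ml final, 10 min RT. Signal loss = tyrosine-FITC cleavage. No-enzyme wells = max signal.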
HepG2 tox: qHTS for Inhibitors of TGF-b: Cytotox Counterscreen | Potency, µM (doses to about 46.1 µM), hits mostly cytotoxic | HepG2 CAGA-GFP viability, ATP luminescence, 18 h | 0.76% of 410,000 active
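HepG2 CAGA-GFP cells (1000/well, DMEM with 1% FBS) received compound, then TGF-beta at 500 pg/mL final, and were incubated 18 hours at 37 degrees C. Viability was read by CellTiter-Glo luminescence. Media-only wells were set as complete cell-killing and DMSO as no toxicity.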
IL-1B inflam inh: qHTS for Inhibitors of Inflammasome Signaling: IL-1-beta AlphaLISA Primary Screen; THP-1 LPS/ATP IL-1B secretion, AlphaLISA, 16 h; active compounds read low; activity change, % at 57.5 µM; 4.7% of 360,000 active; AID 743279, 2014; in the data active means activity change below about -50%; inconclusive means mostly about -30% to -49%
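THP-1 cells pretreated 1 hr with compounds (up to 57.5 uM final), then stimulated with LPS (250 ng/mL final) plus ATP (1.25 mM final); secreted IL-1B measured by AlphaLISA after 16 hr, decreased signal indicating inhibition.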
TGFb inhibitor: qHTS for Inhibitors of TGF-b. AID 588855, 2011. 1.2% of 410,000 active. HepG2 CAGA-GFP TGF-b/SMAD3 reporter, GFP fluorescence, 18 h; TGF-beta stimulated, 500 pg/mL final. Potency, µM (titrated, usually from 46.1 µM), actives largely listed as inhibitors; further: nearly all actives have a fitted effect of over 65% in size
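First, reporter cells (HEPG2 CAGA-GFP) rested 2 h at 37 degrees C. Next, compounds were pinned in and TGF-beta added to 500 pg/mL final. After 18 h, GFP was imaged per cell and summed per well.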
Hits are given with their value; . = inactive; ? = inconclusive; / = no result shown; [ ] = another dose, or the depositor's remark. An excerpt weighted towards active compounds, which were near 19% of everything screened. Unless noted, the call rests on the fitted dose curve; in most records, active means well fitted curve in the direction sought with a large enough effect; inconclusive means small, poorly fitted or top-dose-only effect, or another doubt; inactive means no such curve, though single readings can be large; an effect the other way counts as inactive or inconclusive.

SMILES	TDP1 cell CPT	TDP1 cell noCPT	TDP1 block	HepG2 tox	IL-1B inflam inh	TGFb inhibitor
COc1ccc(S(=O)(=O)N(C(C)=O)c2ccc(OC(C)=O)c3ccccc23)cc1[N+](=O)[O-]	3.3µM	3.7µM	.	.	.	?
Cc1ccc([C@H]2N[C@]3(CCCN(Cc4ccc(Cl)cc4)C3=O)[C@H]3C(=O)N(Cc4ccccc4)C(=O)[C@@H]23)cc1	?	?	/	.	.	.
C=CCC(=O)N1CCCC(CO)(Cc2ccc(F)cc2F)C1 (configuration not stated)	.	.	/	.	.	.
Cc1ccc(OCCSc2nc3ccccc3n2CCC(=O)O)cc1C	?	?	.[12.3 µM]	.	/	?
Cc1ccc(-n2c(SCc3nc(-c4ccccc4C)no3)nnc2-c2ccncc2)cc1C	23.1µM	20.6µM	.	.	/	?
Cc1cccc(CNC(=O)c2ccc(NC(=O)N3CC(C)Sc4ccccc43)cc2)c1 (configuration not stated)	20.6µM	16.4µM	.	.	/	.
COc1cc(C(=O)Oc2cccc(/C=N/NC(=O)c3cccnc3)c2)cc(OC)c1OC	6.5µM	9.2µM	/	.	.	.
CN1CCN(c2ccc(-c3cc(NC=O)c4ncc(-c5ccccc5)n4c3)cc2)CC1	21µM	16µM	/	.	.	?
Cc1ccc(-c2csc3nc(-c4ccncc4)[nH]c(=O)c23)cc1	4.1µM	2.6µM	/	.	.	.
COc1ccc(C(C)NC(=O)CC23CC4CC(CC(C4)C2)C3)cc1 (configuration not stated)	?	16µM	/	.	.	.
Cc1ccc2cc(CN(CCN3CCOCC3)C(=O)NCc3ccccc3)c(=O)[nH]c2c1C	?	?	.	.	.	.
CCCNC(=O)C1(C)CCN1C(=O)c1ccc(C(C)(C)C)cc1 (configuration not stated)	?	15µM	/	.	.	.
COc1ccc(NC(=S)Nc2ccc(Oc3ccccc3)cc2)cc1	23.1µM	?	.	.	.	.
O=C1NC2CCCCC2C(=O)N1OS(=O)(=O)c1ccccc1 (configuration not stated)	2.59µM	11.6µM	/	.	-78.3	.
CC/C(=C\c1ccc(N(C)C)cc1)c1ccncc1	23.1µM	?	/	.	-64.3	?
CC(c1ncncc1F)[C@](O)(Cn1cncn1)c1ccc(F)cc1F (some centres not stated)	/	/	.	/	/	/
Cc1ccc(-c2nnc(Oc3cccc(C)c3)c3ccccc23)cc1	?	?	.	.	-75	.
Nc1c(C(=O)Nc2cccc(C(=O)O)c2)sc2nc3c(cc12)CCCC3	.	.	.	.	.	.
CCCCN(C)C(=O)c1sc(=O)n(Cc2ccc(Cl)c(Cl)c2)c1C	?	21µM	/	.	.	?
CCN(CCNC(=O)C1CCN(S(=O)(=O)c2c(C)noc2C)CC1)c1ccccc1	?	23.1µM	.	.	.	.
CCn1c(SCC(=O)N2CCN(c3ccccc3)CC2)nnc1-c1ccncc1	/	/	.	/	/	/
Nc1c(S(=O)(=O)c2cccs2)c2nc3ccccc3nc2n1Cc1ccc2c(c1)OCO2	?	?	.	.	-67	?
Cc1ccc(S(=O)(=O)N2CCN(C(=O)Cn3c(=O)oc4ccccc43)CC2)c(C)c1	.	.	.	.	.	.

From PubChem BioAssay
